Laboratory results: PubChem BioAssay AID1159580 (chemical genetic matrix, 2015)
The campaign covered roughly 5,500 compounds. About 2,000 (36%) were called active. About 18% were inconclusive and are not listed. Some of the results follow. A number with no mark means an inactive call. No stated cut-off is given here; in the data, active means normalized growth mostly below about 0.91 (no sharp cut-off); inconclusive means no clear call, values can overlap the other calls; inactive means mostly above about 0.92.

Assay: chemical genetic growth profiling, strain panel (AID 1159580);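 further: tested at 20 µM; growth read once vehicle control cultures reached saturation at 30 °C; 1 = growth at the plate median or of vehicle wells; lower values mean less growth of the strain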
Settings: growth OD

Q: With `C1CCN2CC3CC(CN4CCCCC34)C2C1` (centres undefined) as the compound, how does the normalized growth (S. cerevisiae deletion strains, locus YJR043C, strain POL32, active compounds read low) read?
A: 1.02

Q: And the normalized growth (S. cerevisiae deletion strains, locus YJR075W, strain HOC1, active compounds read low)?
A: 1.01

Q: And the normalized growth (S. cerevisiae deletion strains, locus YKL009W, strain mrt4, active compounds read low)?
A: 1.02

Q: And the normalized growth (S. cerevisiae deletion strains, locus YKL068W, active compounds read low)?
A: 1.01

Q: What about the normalized growth (S. cerevisiae deletion strains, locus YKL085W, strain MDH1 (second series), active compounds read low) of the same compound?
A: 1

Q: What about the normalized growth (S. cerevisiae deletion strains, locus YKL085W, strain MDH1, active compounds read low) of the same compound?
A: 1

Q: And the normalized growth (S. cerevisiae deletion strains, locus YKL160W, strain elf1, active compounds read low)?
A: 0.991

Q: And the normalized growth (S. cerevisiae deletion strains, locus YKL190W, strain CNB1, active compounds read low)?
A: 1

Q: And the normalized growth (S. cerevisiae deletion strains, locus YKR001C, strain vps1, active compounds read low)?
A: 0.964

Q: What about the normalized growth (S. cerevisiae deletion strains, locus YKR026C, strain gcn3, active compounds read low) of the same compound?
A: 1.02

Q: And the normalized growth (S. cerevisiae deletion strains, locus YKR091W, strain srl3, active compounds read low)?
A: 1.01

Q: And the normalized growth (S. cerevisiae deletion strains, locus YLL001W, strain dnm1, active compounds read low)?
A: 1.04

Q: What about the normalized growth (S. cerevisiae deletion strains, locus YLL026W, active compounds read low) of the same compound?
A: 1.01

Q: What about the normalized growth (S. cerevisiae deletion strains, locus YLL041C, strain sdh2, active compounds read low) of the same compound?
A: 1.02

Q: What about the normalized growth (S. cerevisiae deletion strains, locus YLR027C, strain aat2, active compounds read low) of the same compound?
A: 1.01

Q: What about the normalized growth (S. cerevisiae deletion strains, locus YLR039C, strain RIC1, active compounds read low) of the same compound?
A: 1.04

Q: What about the normalized growth (S. cerevisiae deletion strains, locus YLR058C, strain SHM2, active compounds read low) of the same compound?
A: 1.02

Q: What about the normalized growth (S. cerevisiae deletion strains, locus YLR102C, strain apc9, active compounds read low) of the same compound?
A: 1.01

Q: What about the normalized growth (S. cerevisiae deletion strains, locus YLR221C, strain rsa3, active compounds read low) of the same compound?
A: 1.01

Q: What about the normalized growth (S. cerevisiae deletion strains, locus YLR258W, strain gsy2, active compounds read low) of the same compound?
A: 1.02

Q: And the normalized growth (S. cerevisiae deletion strains, locus YLR262C, strain YPT6 (second series), active compounds read low)?
A: 1

Q: What about the normalized growth (S. cerevisiae deletion strains, locus YLR262C, strain YPT6, active compounds read low) of the same compound?
A: 1.01

Q: And the normalized growth (S. cerevisiae deletion strains, locus YLR268W, strain sec22, active compounds read low)?
A: 0.894

Q: And the normalized growth (S. cerevisiae deletion strains, locus YLR320W, strain mms22, active compounds read low)?
A: 1.03

Q: What about the normalized growth (S. cerevisiae deletion strains, locus YLR330W, strain CHS5, active compounds read low) of the same compound?
A: 1.01

Q: What about the normalized growth (S. cerevisiae deletion strains, locus YLR342W, strain FKS1 (second series), active compounds read low) of the same compound?
A: 1.03

Q: What about the normalized growth (S. cerevisiae deletion strains, locus YLR342W, strain FKS1, active compounds read low) of the same compound?
A: 1.02

Q: And the normalized growth (S. cerevisiae deletion strains, locus YLR357W, strain rsc2, active compounds read low)?
A: 1.04

Q: What about the normalized growth (S. cerevisiae deletion strains, locus YLR370C, strain arc18, active compounds read low) of the same compound?
A: 1.02

Q: And the normalized growth (S. cerevisiae deletion strains, locus YLR371W, strain rom2, active compounds read low)?
A: 0.967

Q: And the normalized growth (S. cerevisiae deletion strains, locus YLR384C, strain iki3, active compounds read low)?
A: 1.02

Q: And the normalized growth (S. cerevisiae deletion strains, locus YLR418C, strain cdc73, active compounds read low)?
A: 0.811 (active)

Q: And the normalized growth (S. cerevisiae deletion strains, locus YML016C, strain PPZ1, active compounds read low)?
A: 1.01

Q: What about the normalized growth (S. cerevisiae deletion strains, locus YML032C, strain rad52, active compounds read low) of the same compound?
A: 1.03

Q: What about the normalized growth (S. cerevisiae deletion strains, locus YML120C, strain ndi1, active compounds read low) of the same compound?
A: 1.01

Q: And the normalized growth (S. cerevisiae deletion strains, locus YML124C, strain tub3, active compounds read low)?
A: 1.01

Q: What about the normalized growth (S. cerevisiae deletion strains, locus YMR058W, strain fet3, active compounds read low) of the same compound?
A: 1.02

Q: What about the normalized growth (S. cerevisiae deletion strains, locus YMR078C, strain ctf18, active compounds read low) of the same compound?
A: 1.02

Q: What about the normalized growth (S. cerevisiae deletion strains, locus YMR125W, strain sto1, active compounds read low) of the same compound?
A: 1.06

Q: What about the normalized growth (S. cerevisiae deletion strains, locus YMR129W, active compounds read low) of the same compound?
A: 1.03

Q: What about the normalized growth (S. cerevisiae deletion strains, locus YMR205C, strain PFK2, active compounds read low) of the same compound?
A: 1.04

Q: What about the normalized growth (S. cerevisiae deletion strains, locus YMR223W, strain ubp8, active compounds read low) of the same compound?
A: 0.909

Q: What about the normalized growth (S. cerevisiae deletion strains, locus YMR231W, strain pep5, active compounds read low) of the same compound?
A: 1.02

Q: What about the normalized growth (S. cerevisiae deletion strains, locus YMR263W, strain SAP30, active compounds read low) of the same compound?
A: 0.997

Q: What about the normalized growth (S. cerevisiae deletion strains, locus YMR307W, strain GAS1, active compounds read low) of the same compound?
A: 1.02

Q: And the normalized growth (S. cerevisiae deletion strains, locus YNL067W, strain RPL9B, active compounds read low)?
A: 0.988

Q: What about the normalized growth (S. cerevisiae deletion strains, locus YNL071W, strain lat1, active compounds read low) of the same compound?
A: 1.02

Q: And the normalized growth (S. cerevisiae deletion strains, locus YNL128W, strain TEP1, active compounds read low)?
A: 1.01

Q: What about the normalized growth (S. cerevisiae deletion strains, locus YNL153C, strain GIM3, active compounds read low) of the same compound?
A: 0.986

Q: What about the normalized growth (S. cerevisiae deletion strains, locus YNL209W, strain ssb2, active compounds read low) of the same compound?
A: 1.02

Q: And the normalized growth (S. cerevisiae deletion strains, locus YNL233W, strain BNI4, active compounds read low)?
A: 0.998

Q: And the normalized growth (S. cerevisiae deletion strains, locus YNL248C, strain rpa49, active compounds read low)?
A: 1.02

Q: And the normalized growth (S. cerevisiae deletion strains, locus YNL250W, strain rad50, active compounds read low)?
A: 1.03

Q: And the normalized growth (S. cerevisiae deletion strains, locus YNL271C, strain bni1, active compounds read low)?
A: 1.01

Q: And the normalized growth (S. cerevisiae deletion strains, locus YNL298W, strain CLA4, active compounds read low)?
A: 1.01

Q: What about the normalized growth (S. cerevisiae deletion strains, locus YNL307C, strain MCK1, active compounds read low) of the same compound?
A: 0.294 (active)

Q: And the normalized growth (S. cerevisiae deletion strains, locus YNL322C, strain KRE1 (second series), active compounds read low)?
A: 1.01

Q: And the normalized growth (S. cerevisiae deletion strains, locus YNL322C, strain KRE1, active compounds read low)?
A: 1.01

Q: What about the normalized growth (S. cerevisiae deletion strains, locus YNR049C, strain mso1, active compounds read low) of the same compound?
A: 1.02

Q: And the normalized growth (S. cerevisiae deletion strains, locus YNR052C, strain pop2, active compounds read low)?
A: 1.02

Q: What about the normalized growth (S. cerevisiae deletion strains, locus YOL006C, strain TOP1, active compounds read low) of the same compound?
A: 1.03

Q: What about the normalized growth (S. cerevisiae deletion strains, locus YOL012C, strain htz1) of the same compound?
A: 0.345

Q: What about the normalized growth (S. cerevisiae deletion strains, locus YOL147C, strain pex11, active compounds read low) of the same compound?
A: 1.01

Q: What about the normalized growth (S. cerevisiae deletion strains, locus YOR001W, strain rrp6, active compounds read low) of the same compound?
A: 1.01

Q: What about the normalized growth (S. cerevisiae deletion strains, locus YOR061W, strain CKA2, active compounds read low) of the same compound?
A: 1.01

Q: And the normalized growth (S. cerevisiae deletion strains, locus YOR069W, strain VPS5, active compounds read low)?
A: 1.01

Q: What about the normalized growth (S. cerevisiae deletion strains, locus YOR070C, strain gyp1, active compounds read low) of the same compound?
A: 1.02

Q: And the normalized growth (S. cerevisiae deletion strains, locus YOR080W, strain dia2, active compounds read low)?
A: 1.02

Q: What about the normalized growth (S. cerevisiae deletion strains, locus YOR083W, strain WHI5, active compounds read low) of the same compound?
A: 0.99

Q: And the normalized growth (S. cerevisiae deletion strains, locus YOR106W, strain vam3, active compounds read low)?
A: 1

Q: And the normalized growth (S. cerevisiae deletion strains, locus YOR136W, strain idh2, active compounds read low)?
A: 0.961

Q: What about the normalized growth (S. cerevisiae deletion strains, locus YOR144C, strain elg1, active compounds read low) of the same compound?
A: 1.01

Q: What about the normalized growth (S. cerevisiae deletion strains, locus YOR184W, strain ser1, active compounds read low) of the same compound?
A: 0.959

Q: And the normalized growth (S. cerevisiae deletion strains, locus YOR265W, strain rbl2, active compounds read low)?
A: 1.02

Q: And the normalized growth (S. cerevisiae deletion strains, locus YOR270C, strain vph1, active compounds read low)?
A: 1.03

Q: And the normalized growth (S. cerevisiae deletion strains, locus YOR290C, strain snf2, active compounds read low)?
A: 0.985

Q: And the normalized growth (S. cerevisiae deletion strains, locus YOR316C, strain cot1, active compounds read low)?
A: 1.01

Q: And the normalized growth (S. cerevisiae deletion strains, locus YPL051W, strain arl3, active compounds read low)?
A: 0.998

Q: What about the normalized growth (S. cerevisiae deletion strains, locus YPL055C, strain LGE1, active compounds read low) of the same compound?
A: 1

Q: What about the normalized growth (S. cerevisiae deletion strains, locus YPL078C, strain atp4, active compounds read low) of the same compound?
A: 1

Q: And the normalized growth (S. cerevisiae deletion strains, locus YPL106C, strain sse1, active compounds read low)?
A: 1.04

Q: What about the normalized growth (S. cerevisiae deletion strains, locus YPL240C, strain hsp82, active compounds read low) of the same compound?
A: 1.03

Q: And the normalized growth (S. cerevisiae deletion strains, locus YPL241C, strain CIN2, active compounds read low)?
A: 1.01

Q: And the normalized growth (S. cerevisiae deletion strains, locus YPR119W, strain clb2, active compounds read low)?
A: 1

Q: What about the normalized growth (S. cerevisiae deletion strains, locus YPR141C, strain kar3, active compounds read low) of the same compound?
A: 1.02

Q: What about the normalized growth (S. cerevisiae deletion strains, locus YPR163C, strain tif3, active compounds read low) of the same compound?
A: 0.873 (active)

Q: And the normalized growth (S. cerevisiae deletion strains, locus YPR167C, strain met16, active compounds read low)?
A: 0.992

Q: And the normalized growth (S. cerevisiae deletion strains, strain wtn01, active compounds read low)?
A: 0.863 (active)

Q: What about the normalized growth (S. cerevisiae strains, strain wild type, active compounds read low) of the same compound?
A: 1.01
